Inconclusive results are not listed. Where a call stands in place of a potency, no number is given. The source made the active and inactive calls. Calls come from the whole dose curve; as a rule, active = well fitted inhibition curve with a large enough effect; inconclusive = small, poorly fitted or top-dose-only effect; inactive = no such curve, though single readings can be large or run the other way.
Experiments:
[1] = system: Zika virus NS2B-NS3 protease (unlinked complex); assay: Primary screen GU Rhodamine qHTS for Zika virus inhibitors: Unlinked NS2B-NS3 protease assay (AID 1347159); details: Recombinant ZIKV NS2B-NS3 protease, Rhodamine110 substrate fluorescence; series mostly up to 107 µM; note: nearly all actives have a fitted effect of over 60% in size
In short: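 Compounds, tested up to 114 microM, were incubated for 15 minutes with 25 nM unlinked NS2B-NS3 protease at pH 8.0. Cleavage of 1.5 microM Rhodamine110 substrate was then followed by fluorescence for 15 minutes.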

[2] = system: Zika virus NS2B-NS3 protease (linked construct); assay: Primary screen NINDS Rhodamine qHTS for Zika virus inhibitors (AID 1347160); details: purified NS2B-NS3 protease, Rhodamine110 substrate fluorescence; series mostly up to 57.1 µM; note: nearly all actives have a fitted effect of over 55% in size
In short: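 Percent inhibition, normalized to uninhibited and enzyme-free controls, is fitted to a 4-parameter Hill equation. Fluorescence change comes from a 15-min cleavage of 1.5 microM bis-peptide Rhodamine110 substrate by 25 nM linked NS2B-NS3 at room temperature.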

Row | SMILES | Potency [1] | Potency [2]
1 | Oc1ccc(-c2cnc3ccc(NCc4ccco4)nn23)cc1 | inactive | inactive
2 | COc1cccc(CN(C(=O)CC(C)(C)C)[C@H]2C[C@H](C(=O)N3CCNCC3)N(Cc3ccc4c(c3)OCO4)C2)c1 | inactive | inactive
3 | CCNC(=O)C#Cc1ccc2c(C(=Nc3ccc(CN(C)C)cc3)c3ccccc3)c(O)[nH]c2c1 | inactive | inactive
4 | O=S(=O)(NCc1cccc2ccccc12)c1cc(Cl)c(Oc2cccc(N3CCNCC3)c2)s1 | inactive | inactive
5 | CCCCCCOC(=O)/N=C(\N)c1ccc(NCc2nc3cc(C(=O)N(CCC(=O)OCC)c4ccccn4)ccc3n2C)cc1 | inactive | inactive
6 | C=CC(C)(O)CC/C=C(/C)COC(=O)C(C)C1CCC(C)(C=C)O1 (configuration not stated) | inactive | inactive
7 | O=c1cc(OCc2ccc(F)cc2)ccn1-c1ccc(OCCN2CCCC2)cc1 | inactive | inactive
8 | CC(CCC1(O)OC2CC3C4CC=C5CC(O[C@@H]6O[C@H](CO)[C@@H](O[C@@H]7O[C@@H](C)[C@H](O)[C@@H](O)[C@H]7O)[C@H](O)[C@H]6O[C@@H]6O[C@@H](C)[C@H](O)[C@@H](O)[C@H]6O)CCC5(C)C4CCC3(C)C2C1C)CO[C@@H]1O[C@H](CO)[C@@H](O)[C@H](O)[C@H]1O (some centres not stated) | inactive | inactive
9 | C[C@@H](NC(=O)c1ccc(C#Cc2cccc(F)c2)cn1)C(C)(C)O | inactive | inactive
10 | CCC(C)CNCC(=O)N1CCc2sccc2C1COc1cccc(C)c1 (configuration not stated) | inactive | inactive
11 | CCOC(=O)N1c2ccc(C(F)(F)F)cc2C(N(Cc2cc(C(F)(F)F)cc(C(F)(F)F)c2)C(=O)OC)CC1CC (configuration not stated) | inactive | inactive
